Inconclusive results are not listed. A call without a number means that no potency is given here. Calls of active or inactive are those of the source. Calls follow the shape of the dose curve; as a rule, active = well fitted activation curve with a large enough effect in the signal ratio in the repeat runs (not every such curve was filed as active); inconclusive = weak or mixed curves; inactive = flat fitted curve, though single readings scatter; the % refers to the signal ratio.
experiment: p53 small molecule agonists, cell-based qHTS assay (AID 1963582); conditions: HCT-116 p53RE-bla reporter, beta-lactamase FRET ratio, 16 h; series mostly up to 66 µM
Text: National Center for Advancing Translational Sciences [NCATS]
Division of Preclinical Innovation [DPI]
U.S. Environmental Protection Agency [EPA]
National Institutes of Environmental Health Sciences [NIEHS]
National Toxicology Program [NTP]
U.S. Food and Drug Administration [FDA]
p53, a tumor suppressor protein, is activated following cellular insult, including DNA damage and other cellular stresses. The activation of p53 regulates cell fate by inducing DNA repair, cell cycle arrest, apoptosis, or cellular senescence. The activation of p53, therefore, is a good indicator of DNA damage and other cellular stresses. […] The activation of the reporter gene under culture conditions can be detected by fluorescence intensity. This cell line was used to screen the Tox21 10K compound library in a 1536-well plate format and to identify agonists that activate the p53 signaling pathway.
Tox21 Assay Protocol Summary:
The p53RE-bla cells were dispensed at 4,000 cells/5 ul/well in 1536-well black wall/clear bottom plates using a Multidrop dispenser. After the assay plates were incubated at a 37 C/5% CO2 incubator for 5 hours, 23 nL of compounds dissolved in DMSO, positive controls or DMSO only was transferred to the assay plate by a pin tool. The plates were incubated at 37 C for 16 hours. After 1 uL of LiveBLAzerTM B/G FRET substrate was added using a Flying Reagent Dispenser, the plates were incubated at room temperature for 2 hours, and fluorescence intensity was measured by an Envision plate reader.

Structure (SMILES)	Potency
CCNc1nc(Cl)nc(NC(C)C)n1	inactive
O=NN1CCCCCCC1	inactive
Nc1cccnc1	inactive
O=C(O)C(F)(F)C(F)(F)C(F)(F)C(F)(F)C(F)(F)C(F)(F)C(F)(F)F	inactive
N#Cc1cc([N+](=O)[O-])ccc1N	inactive
C=Cc1cccc(CCl)c1	inactive
O=S(=O)(O)C(F)(F)C(F)(F)C(F)(F)C(F)(F)C(F)(F)C(F)(F)C(F)(F)C(F)(F)F	inactive
Clc1ccc(C(c2ccc(Cl)cc2)C(Cl)Cl)cc1	inactive
COc1ccc2c3c1O[C@H]1[C@H](O)CC[C@H]4[C@@H](C2)N(C)CC[C@@]341	inactive
CN(C)N	inactive
Clc1ccc(C2(Cn3cncn3)OCCO2)c(Cl)c1	inactive
CCCCCCCCCCCCCCCl	inactive
BrCc1ccc(Br)cc1	inactive
CC(C)OC(=S)S	inactive
NC(=O)O	inactive
CCCCCCCCCCCCCl	inactive
COP(N)(=O)SC (stereo not given)	inactive
C=CC(=O)OCCO	inactive
OCCSCSCCO	inactive
Cl/C=C\C[N+]12CN3CN(CN(C3)C1)C2	inactive

Structure (SMILES)	Potency
N#CCCCCC#N	inactive
CCCCCCCCCl	inactive
COC(=O)c1ccccc1C(=O)OC	inactive
C=CCOC(Cn1ccnc1)c1ccc(Cl)cc1Cl (stereo not given)	inactive
COCC(=O)N(c1c(C)cccc1C)C(C)C(=O)OC (stereo not given)	inactive
COP(=S)(OC)SCn1nnc2ccccc2c1=O	inactive
[O-][Cl+2]([O-])O	inactive
Nc1ccc(Br)cc1	inactive
CCN(N=O)C(N)=O	inactive
BrCCBr	inactive
O=C(O)CC[N+](=O)[O-]	inactive
CCN(C)N=O	inactive
CCCC[n+]1cccc(C)c1	inactive
CCOP(=S)(OCC)Oc1ccc2c(C)c(Cl)c(=O)oc2c1	inactive
Cc1ccc2cc(C)ccc2c1	inactive
N#CC(Cl)(Cl)Cl	inactive
OCCCl	inactive
COCC(=O)N(c1c(C)cccc1C)[C@H](C)C(=O)OC	inactive
c1cc2c(c(N3CCNCC3)c1)OCCO2	inactive
CC(C)(C)OOC(C)(C)CCC(C)(C)OOC(C)(C)C	inactive
